# Screens (PubChem BioAssay)
# S16 viability = cytotoxicity in S16 Pmp22-F2sN Schwann cells. 43,000 tested, 0.48% active. S16 Pmp22-F2sN Schwann cells viability, CellTiter-Glo, 24 h. AID 1508642. Potency, µM (series often up to 57.5 µM), for the others: at the highest dose activity change, negative = cytotoxicity, actives largely listed as cytotoxic; also: % is scaled to controls: 0 for no effect and ±100 for the full control effect; nearly all actives have a fitted effect of over 65% in size
#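 S16 Schwann cells carrying the Pmp22-F2sN reporter, seeded in 1536-well format, were exposed to library compounds for 24 h at 37C. Viability was read as CellTiter-Glo luminescence after 15 min at room temperature.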
# mTORC1 inh = mTORC1 pathway inhibition measured by phospho-rpS6; Potency, µM (highest dose often 38.3 µM), without a hit: at the highest dose activity change, negative = inhibition, usual class: inhibitors; AID 493208; Tsc2-/- p53-/- MEF, phospho-rpS6 immunofluorescence/PI, 24 h; 44,000 tested, 0.78% active;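 also: plate controls were DMSO for no effect and rapamycin for full effect; nearly all actives have a fitted effect of over 50% in size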
#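 Immunofluorescence of rpS6 phosphorylation in Tsc2-/-, p53-/- MEFs after 24 h compound exposure, normalized to propidium iodide signal. Activity is expressed as % positive cells, thresholded with 7.5 nM rapamycin.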
# GALC G270D act = galactocerebrosidase G270D activity enhancement, cell-based; 45,000 tested, 0.1% active; Potency, µM (highest dose often 57.5 µM), most hits filed as activators; 145M-Twi-hGALC-G270D cells (Twitcher mouse brain line with human GALC G270D), HMU-beta-Gal fluorescence, 48 h; also: 0% is about no effect; nearly all actives have a fitted effect of over 65% in size
# Target sequence (P54803 whole entry G286D): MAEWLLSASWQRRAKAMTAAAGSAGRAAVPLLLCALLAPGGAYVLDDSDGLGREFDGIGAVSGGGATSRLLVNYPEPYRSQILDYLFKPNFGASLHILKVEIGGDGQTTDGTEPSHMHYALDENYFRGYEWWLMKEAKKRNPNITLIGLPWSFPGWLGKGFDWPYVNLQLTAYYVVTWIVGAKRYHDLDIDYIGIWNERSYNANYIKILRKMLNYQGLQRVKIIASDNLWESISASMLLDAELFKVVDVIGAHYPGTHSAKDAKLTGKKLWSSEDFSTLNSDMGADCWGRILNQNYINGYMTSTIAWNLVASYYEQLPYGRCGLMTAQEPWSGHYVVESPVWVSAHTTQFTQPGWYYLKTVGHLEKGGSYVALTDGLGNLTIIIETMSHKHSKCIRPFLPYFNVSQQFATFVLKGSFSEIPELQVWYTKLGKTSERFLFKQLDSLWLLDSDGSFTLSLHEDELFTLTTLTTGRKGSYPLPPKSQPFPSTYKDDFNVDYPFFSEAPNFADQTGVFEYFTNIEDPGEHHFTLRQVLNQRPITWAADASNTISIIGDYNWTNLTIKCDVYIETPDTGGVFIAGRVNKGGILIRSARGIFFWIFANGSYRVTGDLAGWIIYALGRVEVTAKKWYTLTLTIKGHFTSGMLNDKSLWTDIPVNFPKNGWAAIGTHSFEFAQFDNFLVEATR
#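 Fluorogenic HMU-b-Gal hydrolysis (0.1 mM final, pH 5.2 citrate-phosphate with 1 mg/mL sodium taurocholate; carbonate stop buffer) measures mutant GALC activity after compound treatment of live 145M-Twi Twitcher brain cells stably carrying human GALC-G270D, with wild-type GALC line alongside; activation sought.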
# PMP22 txn = modulators of PMP22 gene transcription in S16 Schwann cells; 43,000 tested, 2% active; S16 Pmp22-F2sN Schwann cells (luciferase reporters placed in the Pmp22 gene), FLuc/NLuc coincidence luminescence, 24 h; AID 1508649; Potency, µM (titrated, usually from 57.5 µM), without a hit: at the highest dose activity change, negative = inhibition, usual class: inhibitors; active = clear falling dose curves in both reporters; inconclusive = both reporters move, but less clearly or upward; inactive = either reporter flat; the % is the NLuc reporter signal; also: % is scaled to controls: 0 for no effect and ±100 for the full control effect
#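 Transcriptional readout in edited S16(c9) cells: two luciferases reported from the Pmp22 locus, measured in turn after 24 h compound incubation.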
# * hit, by the source's call; i = inactive; ? = inconclusive; / = not tested or not shown. Most compounds without a hit are left out; they make up all but 2.8% or so of the library. Unless noted, calls follow the shape of the dose curve; as a rule, active = well fitted curve in the direction sought with a large enough effect; inconclusive = small, poorly fitted or top-dose-only effect, or another doubt; inactive = no such curve, though single readings can be large; an effect the other way counts as inactive or inconclusive. Potency is read from the fitted curve at half-maximal effect.
SMILES,S16 viability,mTORC1 inh,GALC G270D act,PMP22 txn
CCOC(=O)c1ccc(NC(=O)c2ccc3c(c2)c(C)c(C)n3Cc2ccc(F)cc2)cc1,-6.7%,0.0%,i,-14.4%
Cc1c(-c2ccc(Cl)cc2)c(=O)oc2c(CN3CCCC3)c(O)ccc12,-6.9%,0.5%,39.8µM*,-88.1%
COc1ccc(C2=C(C)C(N3CCC(C(=O)Nc4ccc(F)cc4C)CC3)=NS2(=O)=O)cc1,-3.7%,-8.3%,i,-0.6%
Cc1cc(=O)oc2cc(O)ccc12,/,/,28.2µM*,/
CC(C)Oc1cccc(C2CC(=O)Nc3cc4c(cc32)OCO4)c1 (stereo not given),?,6.56µM*,i,4.28µM*
COc1cc(/C=C/C(=O)O[C@H]2CC[C@]34C[C@]35CC[C@]3(C)[C@@H]([C@H](C)CCC=C(C)C)CC[C@@]3(C)[C@@H]5CC[C@H]4C2(C)C)ccc1O,/,/,i,/
CCc1c(C)c(C#N)c2nc3ccccc3n2c1Nc1cccc(C(F)(F)F)c1,-0.2%,-21.2%,i,-4.2%
Cc1nc(C)c(-c2ccc(SCC(=O)Nc3cccc(C)c3C)nn2)s1,-6.6%,-2.5%,i,?
CCOC(=O)[C@@](C)(N)Cc1ccc(O)c(O)c1,/,/,i,/
CCN(CCCNC(=O)c1cc2c(=O)[nH]c3ccc(C)cc3c2s1)Cc1ccccc1,?,18.5µM*,i,?
CCCNC(=O)c1ccc(-n2c(-c3ccccc3)cc3c2CCC(C)C3)cc1 (stereo not given),25.3%,?,i,?
Cc1cc(F)ccc1Nc1nc2ccccc2n2nnnc12,-0.6%,-19.0%,i,-10.9%
CCC1(c2cnc[nH]2)Cc2ccccc2C1,/,/,i,/
O=S(=O)(c1ccc(-c2csc(=Nc3ccc(F)cc3)n2CCCCCCO)cc1)N1CCCC1,17.8µM*,?,i,8.8µM*
CN(CCCNC(=O)c1cc2c(Cl)nc3ccccc3c2s1)Cc1ccccc1,?,13.1µM*,i,?
Cc1c(Cl)cccc1NC(=O)CSc1cc(-c2ccccc2)ncn1,20.3%,1.5%,i,?
CCc1ccc(NC(=O)C2CCC(CNS(=O)(=O)c3ccc4c(c3)CC(C)N4C(C)=O)CC2)cc1 (stereo not given),-3.9%,?,i,-24.4%
CCOc1ccc(C2Nc3c(C)cccc3-c3cc(C)nn32)cc1 (stereo not given),-26.4%,-12.6%,25.1µM*,-22.4%
CCN1C(=O)c2ccccc2S(=O)c2ccc(C(=O)N3CCN(c4cccc(C)c4)C(C)C3)cc21 (stereo not given),?,1.9%,i,?
CCN1CCN(c2oc(/C=C/c3ccccc3OC)nc2C#N)CC1,6.1%,-8.2%,i,-5.2%
CCC(C)c1ccc(OCC(=O)Nc2cccc(-c3nc4ncccc4o3)c2)cc1 (stereo not given),-2.6%,-20.6%,i,?
COc1ccc(C)cc1NC(=O)C(Cc1ccccc1)NS(=O)(=O)c1ccc(Br)s1 (stereo not given),1.5%,6.56µM*,i,?
CCCCS(=O)(=O)c1oc(-c2ccc(F)cc2)nc1S(=O)(=O)c1ccc(C)cc1,?,4.14µM*,i,8.43µM*
CCCN1CCN(c2ncnc3sc(C(=O)Nc4ccc(OC(F)(F)F)cc4)c(C)c23)CC1,?,16.5µM*,i,?
CCS(=O)(=O)c1oc(-c2ccc(F)cc2)nc1S(=O)(=O)c1ccccc1,3.16µM*,0.131µM*,i,2.51µM*
SMILES,S16 viability,mTORC1 inh,GALC G270D act,PMP22 txn
Cc1oc(-c2cccc(Cl)c2)nc1CN1CCC(C(=O)NCCCN2CCN(c3ccccc3F)CC2)CC1,?,-17.0%,i,7.94µM*
CCC(=O)N1CCc2cc(Br)cc(S(=O)(=O)N3CCC(C(=O)Nc4cccc(C)c4)CC3)c21,-15.7%,2.7%,i,?
O=C(COc1ccccc1)N(Cc1cccnc1)c1nc2ccc(F)cc2s1,-23.6%,2.2%,i,-27.3%
Cc1ccc2nc(NCc3ccccc3)c3nnnn3c2c1,/,1.3%,/,/
Cc1ccc(C)c(CN2CCC(CNC(=O)Nc3ccc(Br)cc3F)CC2)c1,28.2µM*,?,i,?
Cc1cccc(NC(=O)CSc2ccc(-c3ccccn3)nn2)c1,-18.5%,?,i,?
CCCn1c2ccccc2c2nnc(SCC(=O)Nc3cccc(C(C)=O)c3)nc21,-19.5%,-13.0%,i,?
Fc1ccccc1Cn1c(-c2ccccc2)nc2ccccc21,?,-25.1%,i,-20.2%
Cc1oc(-c2cccc(Cl)c2)nc1CN1CCC(C(=O)NCCCN2CCN(c3ccc(F)cc3)CC2)CC1,10µM*,0.1%,i,9.58µM*
COc1ccc(NC(=O)C(NC(=O)/C=C\c2ccc3c(c2)OCO3)c2ccccc2)cc1 (stereo not given),-27.5%,10.4µM*,i,-24.2%
CCCCOc1ccc(C(=O)N2CCN(CCc3ccccn3)CC2)cc1,5.1%,-13.6%,8.91µM*,16.5%
COc1cc(NC(=O)CC2C(=O)OCCN2Cc2ccccc2)cc(OC)c1 (stereo not given),-0.2%,-14.6%,i,-24.9%
CC(=O)N1c2ccc(S(=O)(=O)NCC3CCC(C(=O)Nc4ccc(F)cc4)CC3)cc2CC1C (stereo not given),14.1µM*,-8.0%,i,?
Cc1cccc(N2CCN(C(=O)c3ccc4c(c3)N(Cc3ccccc3F)C(=O)c3ccccc3S4=O)CC2C)c1 (stereo not given),10.9%,-9.6%,i,9.04µM*
O=C(CC1C(=O)N(c2ccccc2)C(=O)N1CCc1cccs1)Nc1ccc(Cl)cc1 (stereo not given),?,2.1%,i,-15.4%
O=C(c1ccc(Nc2nc3ccccc3n3nnnc23)cc1)N1CCN(c2cccc(C(F)(F)F)c2)CC1,?,7.1%,i,?
CO[C@@H]1[C@@H](OC)[C@H](C)[C@@](O)(CC(=O)O)O[C@H]1[C@H](C)[C@H]1O[C@@]2(CC[C@@](C)([C@H]3CC[C@@](C)([C@@H]4O[C@@H]([C@H]5O[C@](C)(O)[C@H](C)C[C@@H]5C)C[C@@H]4OC4C[C@H](OC)[C@@H](OC)[C@H](C)O4)O3)O2)C[C@H](O)[C@H]1C (stereo not given in full),/,/,i,/
CCS(=O)(=O)c1ncc(Cl)c(C(=O)N2CCN(c3cccc(Cl)c3)CC2)n1,4.47µM*,2.61µM*,i,?
CCN(C(=O)Cn1c(SCC(=O)Nc2ccc(OC)cc2)nc2ccccc21)c1cccc(C)c1,-16.4%,12.6%,i,?
